Screening results deposited in PubChem BioAssay by National Center for Advancing Translational Sciences (NCATS).
CCT chaperon mod: cytosolic chaperonin activity modulation; actives 0.3% (n = 360,000); AID 651819; activity change, % (no concentration beside the values), hits read low; purified chaperonin ATPase assay, HTRF ADP detection, 30 min; in the data active = activity change below about -30%
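Nucleotide hydrolysis assay: TRiC at 20–40 nM final (set by batch activity) with 10 uM ATP, 30 min at 37 °C, in presence of 76 uM compound. Detection by competitive ADP HTRF, 30 min ambient.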
GLS inh: glutaminase GLS (human) inhibition. GLS enzymatic activity, qHTS titration. Potency, µM (highest dose often 45.5 µM), most hits filed as inhibitors. actives 0.21% (n = 410,000). AID 624170
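hKGA; 45 mM KH2PO4 pH 8.2 + 0.02% Tween-20; cpd via pin tool; 1 mM Gln soln; GluOx/HRP/Amplex Red; RT 30 min; fluor. t0 & final.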
GRP78 ERSR act: induces the endoplasmic reticulum stress response in human glioma cells. U87-MG GRP78 promoter luciferase reporter, 16 h. Potency, µM, actives largely listed as activators. actives 0.02% (n = 420,000). AID 602332; also: series mostly up to about 76 µM; nearly all actives have a fitted effect of over 35% in size
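ERSR induction read as luciferase luminescence (Bright-Glo, 10 min at room temperature) in stably transfected human U87-MG glioma cells exposed to compounds for 16 h, using GRP78 as sensor.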
mIDH1 inhibitor: inhibitors of human mutant IDH1 R132H. actives 0.093% (n = 390,000). IDH1-R132H enzyme, NADPH consumption, diaphorase/resazurin fluorescence. AID 602179. Potency, µM (top dose mostly 76.6 µM), usual class: inhibitors; also: nearly all actives have a fitted effect of over 65% in size
Target sequence (O75874 whole entry R132H, stated change not applied): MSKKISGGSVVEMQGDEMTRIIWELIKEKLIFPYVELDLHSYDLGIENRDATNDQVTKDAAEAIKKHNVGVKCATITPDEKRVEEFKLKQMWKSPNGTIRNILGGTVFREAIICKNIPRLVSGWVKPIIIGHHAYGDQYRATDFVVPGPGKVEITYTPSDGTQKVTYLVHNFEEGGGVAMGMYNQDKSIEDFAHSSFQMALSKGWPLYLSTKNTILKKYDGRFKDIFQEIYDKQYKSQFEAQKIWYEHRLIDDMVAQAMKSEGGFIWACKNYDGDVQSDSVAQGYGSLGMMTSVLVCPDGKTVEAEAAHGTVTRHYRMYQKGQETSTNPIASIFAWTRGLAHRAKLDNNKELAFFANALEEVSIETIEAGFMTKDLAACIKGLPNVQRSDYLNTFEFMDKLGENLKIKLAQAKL
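IDH1-R132H (0.5 ug/mL dispensed) in pH 7.5 Tris buffer was preincubated 30 min with compound, then given a substrate mix of 0.016 mM NADPH and 2 mM alpha-KG for 80 min at room temperature; remaining NADPH was read by diaphorase/resazurin fluorescence.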
MmCpn inh: M. maripaludis TRiC chaperonin inhibition | purified Mm-Cpn ATPase, ADP Transcreener TR-FRET | Potency, µM (highest dose often 76.9 µM), usual class: inhibitors | actives 0.031% (n = 330,000); also: nearly all actives have a fitted effect of over 80% in size
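Quantitative HTS used 25 nM Mm-CPN and 10 uM ATP in magnesium/KCl Tris buffer, pH 7.4, with 1 mM DTT. Hydrolysis ran 30 min at 37°C; ADP was read by HTRF.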
Akt phos inh: Akt phosphorylation inhibition | actives 0.32% (n = 360,000) | activity change, % for hits at 50 µM | Neuro2A IGF-stimulated pAkt S473 HTRF, 20 min; hits give low values; in the data active = activity change below about -80%; inconclusive = mostly about -51% to -80%
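Neuro2A cells (4,500/well, DMEM with 0.5% FBS) were treated with compound at a single 50 µM final concentration, stimulated with 6 nM IGF for 20 min at 37 °C, and lysed. Phospho-Akt Ser473 was read by HTRF as 665/615 ratio ×10^4.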
Of the large screens only hits and unclear results are named; the others gave an inactive call. Rows were chosen to be rich in hits. Some 0.85% of all compounds tested hit in one or more screens of this group. Unless noted, calls follow the shape of the dose curve; as a rule, active = well fitted curve in the direction sought with a large enough effect; inconclusive = small, poorly fitted or top-dose-only effect, or another doubt; inactive = no such curve, though single readings can be large; an effect the other way counts as inactive or inconclusive.

O=C(CCCN1C(=O)C(c2ccccc2)Oc2cccnc21)NCCc1ccc(Cl)cc1 (configuration not stated)	CCT chaperon mod -125
C=CCNC(=S)Nc1cccc2[nH]ncc12	CCT chaperon mod -32
CC(=O)Nc1ccc(OC(F)(F)C(F)F)c(NC(C)=O)c1	none
Cc1c(C(=O)N2CCOCC2)c(S(=O)(=O)Nc2ccccc2)c(C)n1C	CCT chaperon mod -53 (no result: Akt phos inh)
COC(=O)c1cc(CNC(=O)c2cccc(N(C)C)c2)cc(NC(=O)c2ccccc2Cl)c1	none (no result: CCT chaperon mod, GLS inh, mIDH1 inhibitor, MmCpn inh, Akt phos inh)
CC(C)NC(=O)c1cn(C2CCC(NC(=O)C(C)(C)C)CC2)nn1 (configuration not stated)	none (no result: CCT chaperon mod, GLS inh, mIDH1 inhibitor, MmCpn inh, Akt phos inh)
O=C(NCCc1nnc2n1CCN(Cc1ccsc1)CC2)c1ccc(F)cc1	none (no result: CCT chaperon mod, GLS inh, mIDH1 inhibitor, MmCpn inh, Akt phos inh)
O=C(Nc1cc(C(F)(F)F)ccc1-n1cncn1)c1ccc(Cl)cc1	Akt phos inh -91%
CCN1CCN(c2nc(C)c3c(n2)CC(C)CC3=O)CC1 (configuration not stated)	none
COC(=O)c1ccc2c(c1)C(C)(C)C(/C=C/c1ccccc1O)=[N+]2C	GRP78 ERSR act inconclusive, mIDH1 inhibitor 35µM
CCCCc1cc(=O)oc2cc(C)cc(OCC(=O)NC(Cc3ccc(Cl)cc3)C(=O)O)c12 (configuration not stated)	CCT chaperon mod -60
CCCCNC(=O)CC1N=C2c3ccccc3N=C(SCC(=O)Nc3cccc(OC)c3)N2C1=O (configuration not stated)	GLS inh 7.1µM
COc1ccc(CC(=O)Nc2ccc(-c3nnc(-c4ccccc4)o3)cc2)cc1OC	Akt phos inh -118%
Nc1ccc2c(c1)C(=O)c1cc(Cl)c(Cl)cc1-2	none (no result: MmCpn inh)
Cn1nc(C(=O)Nc2ccc(-n3cnnn3)cc2)c2ccccc2c1=O	none
COc1ccc(NC2=Nc3ccccc3N3C2=Nc2c(c(C)nn2-c2ccc(C)cc2)C3c2cccnc2)cc1 (configuration not stated)	CCT chaperon mod -45
Cc1ccc(S(=O)(=O)N2CCCC(C(=O)O)C2)s1 (configuration not stated)	CCT chaperon mod -94
C[C@@H]1CN(Cc2ccc3c(c2)CN(Cc2nc(-c4ccccc4)cs2)CCO3)C[C@H](C)O1	none (no result: CCT chaperon mod, GLS inh, mIDH1 inhibitor, MmCpn inh, Akt phos inh)
CC1(C)CC(=O)C2=C(C1)N1C(=C(C#N)C2c2ccc(Cl)cc2)N=C(N)c2ccccc21 (configuration not stated)	CCT chaperon mod -36
c1cncc(-c2nnc(-c3cccnc3)nn2)c1	none
COc1ccc(N2C(=O)[C@@H]3C[C@H]2CN3Cc2cccn2-c2ccccn2)cc1Cl	none (no result: CCT chaperon mod, GLS inh, mIDH1 inhibitor, MmCpn inh, Akt phos inh)
Cc1cc(NCCCn2ccnc2)n2ncc(-c3ccccc3)c2n1	Akt phos inh -90%
Cc1ccc(CSc2nc3sc(C)c(C)c3c(=O)n2Cc2ccco2)cc1	CCT chaperon mod -31 (no result: GLS inh, Akt phos inh)
CCN(Cc1ccncc1)Cc1ccc2c(c1)CN(C(=O)c1ccccc1)CCO2	none (no result: CCT chaperon mod, GLS inh, mIDH1 inhibitor, MmCpn inh, Akt phos inh)
CCCCNC(=O)CCCCCNS(=O)(=O)c1ccc(Br)cc1	none
O=C(Cn1sc2ccccc2c1=O)Nc1ccc(Cl)cc1	GLS inh 7.1µM (no result: MmCpn inh)
O=C(O)c1ccc(-n2cccc2/C=C2/NC(=O)N(c3ccccc3)C2=O)cc1	GLS inh 10µM
C=CCn1c2ccccc2c2nnc(SCC(=O)O)nc21	CCT chaperon mod -43
CC(C)c1c(C(=O)NCCN2CCOCC2)cnn1-c1nccc(-c2cccs2)n1	none (no result: CCT chaperon mod, GLS inh, mIDH1 inhibitor, MmCpn inh, Akt phos inh)
Cc1ccccc1CN1CCc2nnc(C(C)NC(=O)c3cc(F)ccc3F)n2CC1 (configuration not stated)	none (no result: CCT chaperon mod, GLS inh, mIDH1 inhibitor, MmCpn inh, Akt phos inh)
N#Cc1ccccc1CN1C(=O)S/C(=C/c2cccn2-c2ccc(C(=O)O)cc2)C1=O	mIDH1 inhibitor inconclusive
CSc1ccc(C2=CC(=O)C[C@H](c3ccc(F)cc3)C2)cc1	CCT chaperon mod -39
COC(=O)c1cc(CNC(=O)c2cccc(F)c2)cc(NC(=O)c2ccccc2OC)c1	none (no result: CCT chaperon mod, GLS inh, mIDH1 inhibitor, MmCpn inh, Akt phos inh)
COc1ccc(-c2sc(C(=O)c3ccc(Cl)cc3Cl)cc2CC(=O)O)cc1	MmCpn inh 50µM
C=CCn1c(N)c(C(=O)N2CCOCC2)sc1=S	none
CC(NC(=O)COC(=O)CNC(=O)c1ccccc1Cl)C1CC2CCC1C2 (configuration not stated)	CCT chaperon mod -40
CCn1ncc(C(=O)Nc2ccc(S(=O)(=O)N3CCCC3)cc2)c1C	Akt phos inh -123%
O=C(Oc1cccc2cccnc12)c1ccco1	Akt phos inh -110%
C/C(=N\N=C1\NC(=O)C(CC(=O)Nc2ccc(C)c(Cl)c2)S1)C(C)(C)C (configuration not stated)	CCT chaperon mod -44
COCCN1CCN(C(=O)c2cnn(-c3nccc(-c4ccco4)n3)c2C(C)C)CC1	none (no result: CCT chaperon mod, GLS inh, mIDH1 inhibitor, MmCpn inh, Akt phos inh)
COc1cccc(C2Nc3ccccc3C(=O)N2O)c1O (configuration not stated)	Akt phos inh -118%
Cc1cc2ccccc2n1CCNC(=O)c1ccc(S(=O)(=O)N2CCCCC2)cc1	MmCpn inh 14µM
Cc1ccc(NC(=O)Cn2nc(-c3ccc(Cl)cc3)c3ccccc3c2=O)cc1	none (no result: CCT chaperon mod, GRP78 ERSR act, mIDH1 inhibitor, MmCpn inh, Akt phos inh)
Cc1nc(S/C(=C\c2ccc(-c3ccc(C(=O)O)c(Cl)c3)o2)C(=O)O)n[nH]1	GLS inh 16µM
O=C(Nc1ccon1)c1ccc(S(=O)(=O)N2CCCCCC2)cc1	Akt phos inh -116%
CCOc1cccc(OCCCCN2CCOCC2)c1	Akt phos inh -108%
COc1ccc(C(=O)NCCN2Cc3cc(C)ccc3OC(C)C2)c(OC)n1 (configuration not stated)	none (no result: CCT chaperon mod, GLS inh, mIDH1 inhibitor, MmCpn inh, Akt phos inh)
CC(=O)N1CCN(S(=O)(=O)c2cccc(C(=O)Nc3ccc(OC(F)F)cc3)c2)CC1	CCT chaperon mod -39
Cc1cnc(-n2ncc(C(=O)NC(C)(C)CO)c2-c2cccs2)nc1-c1ccc(F)cc1	none (no result: CCT chaperon mod, GLS inh, mIDH1 inhibitor, MmCpn inh, Akt phos inh)
Cc1ccccc1C(=O)NCC(c1ccco1)N1CCc2ccccc2C1 (configuration not stated)	MmCpn inh 40µM
N=C(N)c1ccc(OCCCOc2ccc(C(=N)N)cc2Br)c(Br)c1	none (no result: CCT chaperon mod, mIDH1 inhibitor, MmCpn inh, Akt phos inh)
Cc1c(C(=O)NC2CCCCCC2)sc2ncnc(NCC3CCCO3)c12 (configuration not stated)	none (no result: CCT chaperon mod, GLS inh, mIDH1 inhibitor, MmCpn inh, Akt phos inh)
Cc1cc(C)c(C#N)c(SCc2ccc(C#N)cc2)n1	Akt phos inh -92%
CCOC(=O)Cc1csc(N/N=C\c2cccc(Br)c2)n1	GLS inh 20µM
CCOC(=O)c1cnc2c(OC)cccc2c1N1CCN(c2ccc(OC)cc2)CC1	Akt phos inh -128%
CCn1c(N)c(C(=O)N2CCOCC2)sc1=S	Akt phos inh -114%
